The results in this text go back to PubChem BioAssay.

Values without a mark were called inactive. For some of these results: Potency and affinity values are given separately. Calls of active or inactive are those of the source. Unless noted, no rule for the calls is given here.

Broadly, the inhibition is the relative decrease from the control value, in per cent.

A short description of test [1]: antimalarial activity against Dd2 strain (AID 2302;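 active = growth inhibition above 50% at the single 2 µM test dose, taken to imply half-maximal potency below 2 µM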;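 also: 0% = DMSO untreated growth and 100% = chloroquine plus artemisinin killed control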). The following applies: P. falciparum Dd2 in RBCs, LDH growth readout, 72 h; at 2 µM; hits give high values.
The nature of test [2]: human hepatoma cell viability loss – ATP luminescence, cytotoxicity control for P. falciparum antimalarial project, primary screen (AID 2303;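 active = inhibition above 50%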;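 also: 0% = DMSO wells and 100% = digitonin-killed cells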). The conditions noted are these: HepG2 viability, 24-48 h, at 10 µM, hits give high values.
Test [3] deals with L-lactate dehydrogenase (Plasmodium falciparum (isolate CDC / Honduras)) (UniProt Q27743). Nature of the test: PfLDH activity inhibition – cell lysate, 3D7 strain, counter-screen for P. falciparum growth inhibition project (AID 2304).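 Also: 0% = vehicle and 100% = reference inhibitor.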 The following applies: P. falciparum 3D7 crude extract, LDH APAD/NBT absorbance; at 2 µM; hits give high values. On the technique in general: A counterscreen serves to expose hits that act by an unwanted route or on another target.
Sequence of L-lactate dehydrogenase (Plasmodium falciparum (isolate CDC / Honduras)) (Q27743 whole entry, looked up): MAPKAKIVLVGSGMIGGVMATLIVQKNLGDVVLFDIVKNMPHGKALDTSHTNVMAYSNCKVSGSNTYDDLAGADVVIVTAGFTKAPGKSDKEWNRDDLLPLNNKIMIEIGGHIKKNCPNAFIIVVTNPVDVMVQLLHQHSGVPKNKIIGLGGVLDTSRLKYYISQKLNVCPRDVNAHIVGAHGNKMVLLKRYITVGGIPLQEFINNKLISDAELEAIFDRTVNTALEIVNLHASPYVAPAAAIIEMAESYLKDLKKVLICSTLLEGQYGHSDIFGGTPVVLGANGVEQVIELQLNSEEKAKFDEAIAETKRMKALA

Test [4] is described as follows: inhibition of 3D7 malaria parasite growth – strain 3D7 (AID 2306).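 Also: 0% = DMSO wells and 100% = chloroquine plus artemisinin control wells.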 The following applies: P. falciparum 3D7 erythrocytic growth, LDH absorbance, 72 h; at 2 µM; hits give high values.
For test [5], the target named is Calcium-dependent protein kinase 1 (Plasmodium falciparum (isolate 3D7)) (UniProt P62344). Nature of the test: PfCDPK1 kinase inhibitors, biochemical, TCAMS library (AID 1159585; cut-off not given, nearly all actives have IC50 up to about 0.98 µM;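 also: inhibitors leave more ATP so luminescence rises with inhibition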). The conditions noted are these: recombinant PfCDPK1, Kinase-Glo ATP depletion luminescence.
Sequence of Calcium-dependent protein kinase 1 (Plasmodium falciparum (isolate 3D7)) (P62344 whole entry, looked up): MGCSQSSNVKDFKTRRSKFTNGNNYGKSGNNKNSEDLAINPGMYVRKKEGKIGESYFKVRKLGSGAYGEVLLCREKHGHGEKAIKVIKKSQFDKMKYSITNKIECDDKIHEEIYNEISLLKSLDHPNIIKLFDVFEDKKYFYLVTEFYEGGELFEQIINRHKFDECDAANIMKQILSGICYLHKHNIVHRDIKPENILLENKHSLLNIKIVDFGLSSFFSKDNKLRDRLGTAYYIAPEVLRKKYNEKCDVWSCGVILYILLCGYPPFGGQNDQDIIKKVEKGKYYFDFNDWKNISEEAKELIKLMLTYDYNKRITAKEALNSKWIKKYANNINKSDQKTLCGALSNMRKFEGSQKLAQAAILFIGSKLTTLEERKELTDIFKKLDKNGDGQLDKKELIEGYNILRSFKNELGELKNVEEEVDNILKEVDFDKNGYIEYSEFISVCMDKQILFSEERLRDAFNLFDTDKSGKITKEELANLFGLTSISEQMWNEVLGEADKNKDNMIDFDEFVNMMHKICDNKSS
Test [6] deals with Plasmodium falciparum protein kinase 6 (PK6, PF3D7_1337100) (UniProt Q8IDW1). Nature of the test: PfPK6 kinase inhibitors, biochemical, TCAMS library (AID 1159586). The following applies: recombinant PfPK6, Kinase-Glo ATP depletion luminescence. On the technique in general: Kinase-Glo measures the ATP left after a reaction by luminescence.
Sequence of Plasmodium falciparum protein kinase 6 (PK6, PF3D7_1337100) (Q8IDW1 1-305): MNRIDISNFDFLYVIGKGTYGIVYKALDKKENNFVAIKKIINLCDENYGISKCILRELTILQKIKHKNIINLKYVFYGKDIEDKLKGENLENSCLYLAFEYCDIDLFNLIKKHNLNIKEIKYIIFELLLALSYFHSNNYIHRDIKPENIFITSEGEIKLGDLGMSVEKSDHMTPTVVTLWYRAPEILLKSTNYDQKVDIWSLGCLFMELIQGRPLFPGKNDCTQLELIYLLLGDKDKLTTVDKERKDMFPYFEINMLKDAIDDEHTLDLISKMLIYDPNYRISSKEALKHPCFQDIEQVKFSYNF
The target in test [7] is Protein kinase 7 (PK7), Plasmodium falciparum 3D7 (PF3D7_0213400) (UniProt Q7YTF7). As to the kind of experiment: inhibition of Plasmodium PK7 catalytic activity – biochemical, TCAMS antimalarial set, Kinase-Glo luminescence (AID 1159587). The following applies: recombinant PfPK7, Kinase-Glo ATP depletion luminescence.
Sequence of Protein kinase 7 (PK7), Plasmodium falciparum 3D7 (PF3D7_0213400) (Q7YTF7 1-343): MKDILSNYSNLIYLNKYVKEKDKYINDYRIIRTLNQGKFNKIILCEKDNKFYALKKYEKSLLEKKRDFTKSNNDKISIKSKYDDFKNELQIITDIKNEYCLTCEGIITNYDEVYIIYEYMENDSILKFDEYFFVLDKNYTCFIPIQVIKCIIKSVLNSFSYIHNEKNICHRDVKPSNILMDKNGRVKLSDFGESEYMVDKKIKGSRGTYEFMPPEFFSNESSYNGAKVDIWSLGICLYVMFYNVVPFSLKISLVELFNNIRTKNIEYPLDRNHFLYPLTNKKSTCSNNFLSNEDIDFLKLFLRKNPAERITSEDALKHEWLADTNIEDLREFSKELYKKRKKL
The target in test [8] is Calcium-dependent protein kinase 4 (Plasmodium falciparum (isolate 3D7)) (UniProt Q8IBS5). As to the kind of experiment: PfCDPK4 kinase inhibitors, biochemical, TCAMS library (AID 1159588; cut-off not given, nearly all actives have IC50 up to about 0.91 µM). The following applies: recombinant PfCDPK4, Kinase-Glo ATP depletion luminescence.
Sequence of Calcium-dependent protein kinase 4 (Plasmodium falciparum (isolate 3D7)) (Q8IBS5 whole entry, looked up): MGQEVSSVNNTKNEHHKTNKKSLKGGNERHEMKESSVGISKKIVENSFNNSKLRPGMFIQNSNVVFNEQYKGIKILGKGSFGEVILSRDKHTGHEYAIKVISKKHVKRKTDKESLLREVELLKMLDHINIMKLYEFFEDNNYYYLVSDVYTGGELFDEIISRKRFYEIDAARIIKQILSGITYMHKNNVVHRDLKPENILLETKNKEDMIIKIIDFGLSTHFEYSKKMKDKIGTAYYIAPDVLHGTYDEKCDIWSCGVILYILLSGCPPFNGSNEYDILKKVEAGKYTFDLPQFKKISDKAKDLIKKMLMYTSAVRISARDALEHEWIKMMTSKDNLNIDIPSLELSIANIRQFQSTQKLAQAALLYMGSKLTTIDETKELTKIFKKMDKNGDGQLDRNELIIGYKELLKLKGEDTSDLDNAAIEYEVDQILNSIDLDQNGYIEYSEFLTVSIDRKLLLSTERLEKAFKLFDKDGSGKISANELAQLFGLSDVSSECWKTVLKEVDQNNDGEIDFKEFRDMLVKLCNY

As to `O=C(Nc1ccc(S(=O)(=O)N2CCCC2)cc1)c1cc(-c2cccnc2)nc2ccc(Cl)cc12`, the growth inhibition in test [1] was 95% (active); in test [4] it was 97% (active). In addition, the results for the inhibition in test [2] and in test [3] were 4% and -6%, respectively. The outcome in test [5], in test [6], in test [7] and in test [8] was inactive.

For the molecule `Cc1ccc2nc(-c3ccc(C(=O)NC4CCN(Cc5ccccc5)CC4)s3)[nH]c2c1`, the growth inhibition in test [1] is 83% (active); in test [4] it was 97% (active). Besides, the inhibition in test [2] is 13%; in test [3], -5%. Besides, the result in test [5], in test [6], in test [7] and in test [8] was inactive.

Consider `CC(Nc1nncc(-c2cccc(F)c2)n1)c1ccc(F)cc1` (stereo not given), for which the growth inhibition in test [1] was 89% (active); in test [4] it was 95% (active). Further, the inhibition in test [2] is 4%; in test [3], 0%. In addition, the result in test [5], in test [6], in test [7] and in test [8] was inactive.

For `O=S(=O)(c1ccc(OC(F)(F)F)cc1)C1C[C@H]2CC[C@@H](C1)N2S(=O)(=O)c1ccc(Cl)c(C(F)(F)F)c1` (stereo not given in full), the growth inhibition in test [1] is 95% (active); in test [4], 100% (active). Moreover, the inhibition in test [2] is 1%; in test [3], -5%. In addition, the outcome in test [5], in test [6], in test [7] and in test [8] was inactive.

Take `CCCNC(=O)c1ccc(N2CCC(c3ccccc3C)CC2)nc1`: the growth inhibition in test [1] was 80% (active); in test [4], 86% (active). The values for the inhibition in test [2] and in test [3] were 6% and 2%, respectively. Besides, the result in test [5], in test [6], in test [7] and in test [8] was inactive.

Turning to `COc1cccc(CNC(=O)NC2CCN(c3ccnc(Nc4ccc(F)cc4)n3)C2)c1` (stereo not given), the values for the growth inhibition in test [1] and in test [4] were 64% (active) and 94% (active), respectively. The inhibition was 20% in test [2] and -7% in test [3]. Further, the outcome in test [5], in test [6], in test [7] and in test [8] was inactive.

With `Cc1nc(Nc2ccc(F)cc2)nc(N2CCc3ccccc3C2C)c1CO` (stereo not given), the values for the growth inhibition in test [1] and in test [4] were 95% (active) and 101% (active), respectively. Besides, the inhibition was -9% in test [2] and -4% in test [3]. The outcome in test [5], in test [6], in test [7] and in test [8] was inactive.

In the case of `O=C(/C=C/c1ccc(Cl)c(Cl)c1)NCCCCCN1CCC(CCCNC(=O)Nc2ccc(C(F)(F)F)cc2)CC1`, the growth inhibition in test [1] is 19%; in test [4], 91% (active). For the same molecule, the inhibition is -2% in test [2] and -7% in test [3]. Further, the outcome in test [5], in test [6], in test [7] and in test [8] was inactive.

As to `N#Cc1cccc(NC(=O)Nc2cccc(-c3cccc(-c4nc5ccc(F)cc5[nH]4)c3)c2)c1`, the growth inhibition in test [1] is 66% (active); in test [4], 102% (active). The figures for the inhibition in test [2] and in test [3] were 60% (active) and 0%, respectively. Further, the result in test [5], in test [6], in test [7] and in test [8] was inactive.

For `Cc1cccc2[nH]c(-c3cccc(-c4ccc(NC(=O)Nc5ccsc5)cc4)c3)nc12`, the growth inhibition was 99% (active) in test [1] and 100% (active) in test [4]. Moreover, the inhibition in test [2] is 27%; in test [3] it was 0%. Also, the outcome in test [5], in test [6], in test [7] and in test [8] was inactive.

Regarding `CCCCc1ccccc1NS(=O)(=O)c1ccc(OC)c(N2CCNCC2)c1`, the growth inhibition was 2% in test [1] and 91% (active) in test [4]. The inhibition in test [2] was 6%; in test [3], 0%. The result in test [5], in test [6], in test [7] and in test [8] was inactive.

For `COc1ccc2nccc(NN=CC=Cc3ccccc3)c2c1`, the growth inhibition in test [1] was 99% (active); in test [4] it was 101% (active). For the same molecule, the inhibition in test [2] is 11%; in test [3], -3%. For the same molecule, the result in test [5], in test [6], in test [7] and in test [8] was inactive.

Turning to `O=C(NCCN1CCCC1)c1ccc(-c2ccc(-c3nc4ccc(C(F)(F)F)cc4[nH]3)s2)cc1`, the growth inhibition in test [1] was 65% (active); in test [4], 97% (active). For the same molecule, the inhibition in test [2] was 31%; in test [3], 4%. The outcome in test [5], in test [6], in test [7] and in test [8] was inactive.

Turning to `COc1ccc(C(=O)Nc2ccc3nc(N4CCCCC4)cc(C)c3c2)cc1[N+](=O)[O-]`, the values for the growth inhibition in test [1] and in test [4] were 7% and 96% (active), respectively. Also, the figures for the inhibition in test [2] and in test [3] were 17% and -9%, respectively. Moreover, the result in test [5], in test [6], in test [7] and in test [8] was inactive.

Consider `Cc1cc(NCc2ccc(F)cc2)nc2cc(O)ccc12`, for which the growth inhibition in test [1] is 85% (active); in test [4], 98% (active). Further, the inhibition in test [2] was 14%; in test [3], -7%. Besides, the outcome in test [5], in test [6], in test [7] and in test [8] was inactive.

In the case of `Cc1cccc2[nH]c(-c3ccc(-c4ccc(NC(=O)NCc5cccc(F)c5)cc4)s3)nc12`, the growth inhibition in test [1] is 43%; in test [4] it was 101% (active). Moreover, the values for the inhibition in test [2] and in test [3] were 70% (active) and -6%, respectively. For the same molecule, the outcome in test [5], in test [6], in test [7] and in test [8] was inactive.

Regarding `COc1ccc2nc3ccccc3c(NCCN3CCN(C)CC3)c2c1`, the figures for the growth inhibition in test [1] and in test [4] were 10% and 81% (active), respectively. The inhibition is 11% in test [2] and 1% in test [3]. Besides, the result in test [5], in test [6], in test [7] and in test [8] was inactive.

For the molecule `O=C(Nc1cccc(F)c1)N1CCC(CN2CCOC(c3ccccc3)(c3ccccc3)C2)CC1`, the growth inhibition was 97% (active) in test [1] and 96% (active) in test [4]. Also, the values for the inhibition in test [2] and in test [3] were 12% and 7%, respectively. For the same molecule, the result in test [5], in test [6], in test [7] and in test [8] was inactive.

For the molecule `OCC1CCN(Cc2ccc(-c3ccc(-c4nc5ccc(C(F)(F)F)cc5[nH]4)cc3)cc2)CC1`, the growth inhibition in test [1] was 91% (active); in test [4] it was 100% (active). The inhibition is 17% in test [2] and -2% in test [3]. Also, the outcome in test [5], in test [6], in test [7] and in test [8] was inactive.

As for `Cc1[nH]c(C)c(-c2ccc(-c3ccc4c(c3)OCO4)nc2)c(=O)c1Br`, the growth inhibition in test [1] and in test [4] was 96% (active) each time. In addition, the values for the inhibition in test [2] and in test [3] were -6% and -8%, respectively. Moreover, the outcome in test [5], in test [6], in test [7] and in test [8] was inactive.
